Results filed as inconclusive are left out. Active and inactive are the calls of the source. The call rests on the fitted dose curve; in most records, active means well fitted cell-killing curve with a large enough effect; inconclusive means small, poorly fitted or top-dose-only effect; inactive means flat fitted curve, though single readings scatter.
Assay: Cell Viability - LYMP2-023 (AID 975);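 further: plate controls were DMSO only for no effect and 92 µM tetraoctylammonium bromide control for full effect; nearly all actives have a fitted effect of over 55% in size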
Conditions: LYMP2-023 lymphoblastoid cell viability; series mostly up to 92.2 µM; activity change, negative = cytotoxicity: at the top concentration
Text: NIH Chemical Genomics Center [NCGC]
NIH Molecular Libraries Screening Centers Network [MLSCN]
National Institutes of Environmental Health Sciences [NIEHS]
National Toxicology Program [NTP]
We have developed a 1536-well cell-based assay for quantitative high throughput screening (qHTS) against a number of cell lines to determine in vitro cytotoxicity of small molecules. This particular assay uses a human lymphoblastoid cell line (LYMP2-023) purchased from Coriell Institute for Medical Research.
NCGC Assay Protocol Summary:
The CellTiter-Glo luminescent cell viability assay (Promega) is a homogeneous method to measure the number of viable cells in culture. The end point readout of this assay is based on quantitation of intracellular ATP, an indicator of metabolic activity, using the luciferase reaction. Luciferase catalyzes the oxidation of beetle Luciferin to oxyluciferin and light in the presence of ATP. The luminescent signal is proportional to amount of ATP present.
Using the CellTiter-Glo luminescent cell viability assay, the amount of cellular ATP was measured in the lymphoblastoid cell line with complete culture medium following compound treatment for 24 hours. The assay was performed in opaque white Kalypsys 1536-well plates. In the screen, tetraoctylammonium bromide was used as positive control. Library compounds were measured for their ability to cause acute toxicity in the cell line, as reflected by a decrease in intracellular ATP levels, in a concentration-dependent manner. […] AC50 values were determined from concentration-response data modeled with the standard Hill equation.
qHTS protocol for CellTiter Glo lymphoblastoid cellular assay
[Step] [Parameter] [Value] [Description]
1. Reagent; 5 uL; 2500 lymphoblastoid cells/well
2. Time; 5 hr; 37 C incubation
4. Controls; 23 nL; Tetraoctylammonium bromide 6.4pM to 92 uM
5. Time; 24 hr; 37 C incubation
6. Reagent; 5 uL; CellTiter Glo reagent
7. Time; 30 min; Room Temperature
8. Detection; Luminescence; Viewlux plate reader
Keywords: cell viability, cytotoxicity, lymphoblastoid cell line, luminescence, NTPHTS, NTPHTS_NCGC, NIEHS, DSSTox, MLSMR, MLSCN, NIH Roadmap, qHTS, NCGC

| Structure (SMILES) | activity change, negative = cytotoxicity |
| --- | --- |
| c1ccc2c(c1)Oc1ccccc1S2 | -6.13% (inactive) |
| CCCC(Cl)CCCC(Cl)CCC(Cl)CCC(Cl)CCC(Cl)CCCC(Cl)CCC (stereo not given) | -1.94% (inactive) |
| O=C(O)CN(CC(=O)O)CC(=O)O | -2.35% (inactive) |
| CCC(C)(C)C | -0.767% (inactive) |
| Oc1cccc(Nc2ccccc2)c1 | -2.74% (inactive) |
| Nc1ccccc1[N+](=O)[O-] | 1.85% (inactive) |
| O=C(O)c1ccc(Cl)c(Cl)c1 | -2.37% (inactive) |
| O=C(O)c1ccc(C(=O)O)cc1 | -2.89% (inactive) |
| Cc1ccc(C#N)cc1 | -0.0583% (inactive) |
| CC(=O)c1cc(C)oc1C | 0.795% (inactive) |
| CCC(C)(C)C(=O)O | -1.54% (inactive) |
| COC(=O)c1ccccc1 | -3.62% (inactive) |
| CCCCC(CC)COCC1CO1 (stereo not given) | -7.61% (inactive) |
| CCCCC(C=O)CC (stereo not given) | 0.601% (inactive) |
| OCCO | 0.778% (inactive) |
| CCCCOCCOCCSC#N | -3.03% (inactive) |
| Cc1ccccc1Br | -8.05% (inactive) |
| Nc1cccc2c(=O)[nH][nH]c(=O)c12 | -5.56% (inactive) |
| Cc1cscn1 | -1.51% (inactive) |
| Cc1ccc(C)c(N)c1 | 2.18% (inactive) |

| Structure (SMILES) | activity change, negative = cytotoxicity |
| --- | --- |
| C=C(C)C(=O)OCCCCCCCCCC | 7.31% (inactive) |
| O=C(O)CCSSCCC(=O)O | -0.285% (inactive) |
| O=Cc1ccccc1Cl | -0.418% (inactive) |
| O=C(O[C@@H](C(=O)O)[C@@H](OC(=O)c1ccccc1)C(=O)O)c1ccccc1 | 3.91% (inactive) |
| CC(C)C=O | -1.13% (inactive) |
| CCCCCCCN | -16.9% (inactive) |
| Cc1ccccc1C(N)=O | -3.12% (inactive) |
| CCCCC=O | -4.58% (inactive) |
| Nc1c(Cl)cc(Cl)cc1Cl | 3.21% (inactive) |
| c1ccc2[nH]cnc2c1 | -1.26% (inactive) |
| CCCCCCCCC | 5.34% (inactive) |
| O=CNc1ccccc1 | -6.88% (inactive) |
| CC(=O)CCc1ccccc1 | -5.79% (inactive) |
| CCCCCCCCCCCCC1CO1 (stereo not given) | -6.5% (inactive) |
| CC(C)CO | -8.2% (inactive) |
| CCCOCC(C)O (stereo not given) | 1.54% (inactive) |
| CCCCOCCOCCOCCCC | -7.17% (inactive) |
| Cc1ccc(CO)cc1 | 0.84% (inactive) |
| O=C(O)/C=C/C(=O)O | 0.0254% (inactive) |
| BrC(Br)C(Br)Br | 0.299% (inactive) |
